Experimental findings from the supplement of paper PMC7695840 are described below.

For test [1], the system named is Staphylococcus aureus MW2 delta-mecA (mecA-). Briefly: normalized GFP fluorescence (growth of mecA- strain) (fraction of control range); higher = more growth of mecA- strain. The note with it: compound concentration: 150 uM; cefoxitin: subinhibitory; fluorescent label: GFP. In outline: (§1)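 In 1536-well plates holding 150 μM compound (1.5% DMSO), a 1:1 mix of pre-induced S. aureus MW2 cells was added at 5 µL/well, in one replicate. One strain carried the gene and DsRed, the other lacked the gene and carried GFP, and the LB held a subinhibitory antibiotic dose chosen daily. Plates stood unshaken for 20 h at 37 °C, 90% humidity, before DsRed (540/590) and GFP (485/520) readings, which were scaled per plate to single-strain control medians, with plates high in untreated ratio and rows above DsRed/GFP 10 dropped.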

For test [2], the system named is Staphylococcus aureus MW2 (mecA+). The experiment in a line: normalized DsRed fluorescence (growth of mecA+ strain) (fraction of control range); higher = more growth of mecA+ strain. The note with it: compound concentration: 150 uM; cefoxitin: subinhibitory; fluorescent label: DsRed. In outline: as §1

Each structure is given as a SMILES string. Where a name gives a salt, the structure may show the parent alone.

As for `CC(=O)Oc1ccc(C(c2ccc(OC(C)=O)cc2)c2ccccn2)cc1`, the “normalized GFP fluorescence” value in test [1] was determined as 0.399. For the same molecule, in test [2], the “normalized DsRed fluorescence” value is 0.669.

Turning to `O=C(O)CCNC(=O)c1ccc(/N=N/c2ccc(O)c(C(=O)O)c2)cc1`, in test [1], the “normalized GFP fluorescence” value came to 0.565. In addition, the “normalized DsRed fluorescence” value in test [2] is 0.891.

As for `O=C(O)P(=O)(O)O`, the “normalized GFP fluorescence” value in test [1] came to 0.285. The “normalized DsRed fluorescence” value in test [2] was found to be 0.7.

Regarding `Cc1ccccc1N1C(=O)c2cc(S(N)(=O)=O)c(Cl)cc2NC1C` (stereo unspecified), the “normalized GFP fluorescence” value in test [1] was 0.113. Besides, the “normalized DsRed fluorescence” value in test [2] worked out at 1.33.

Turning to `NC(=O)N1c2ccccc2C=Cc2ccccc21`, the “normalized GFP fluorescence” value in test [1] amounted to 0.497. Besides, the “normalized DsRed fluorescence” value in test [2] worked out at 0.792.

As to `COCCOC(=O)C1=C(C)NC(C)=C(C(=O)OC/C=C/c2ccccc2)C1c1cccc([N+](=O)[O-])c1` (stereo unspecified) [Cilnidipine], in test [1], the “normalized GFP fluorescence” value is 0.176. Moreover, in test [2], the “normalized DsRed fluorescence” value was found to be 0.777.

Take `CCCC(CCC)C(=O)O` [Valproic acid sodium salt (Sodium valproate)]: in test [1], the “normalized GFP fluorescence” value worked out at 0.506. For the same molecule, the “normalized DsRed fluorescence” value in test [2] was determined as 0.638.

Consider `C=C(c1ccc(C(=O)O)cc1)c1cc2c(cc1C)C(C)(C)CCC2(C)C` [Bexarotene], for which the “normalized GFP fluorescence” value in test [1] is 0.666. Moreover, the “normalized DsRed fluorescence” value in test [2] was determined as 0.742.

Regarding `CC(C)(O/N=C(\C(=O)N[C@@H]1C(=O)N2C(C(=O)[O-])=C(C[n+]3ccccc3)CS[C@H]12)c1csc(N)n1)C(=O)O`, in test [1], the “normalized GFP fluorescence” value amounted to 0.00772. The “normalized DsRed fluorescence” value in test [2] turned out to be 1.28.

With `CN(C)CC(c1ccc(O)cc1)C1(O)CCCCC1` (stereo unspecified), the “normalized GFP fluorescence” value in test [1] worked out at 0.107. The “normalized DsRed fluorescence” value in test [2] worked out at 1.1.

Turning to `N#C[C@@H]1C[C@@H]2C[C@@H]2N1C(=O)[C@@H](N)C12CC3CC(CC(O)(C3)C1)C2`, the “normalized GFP fluorescence” value in test [1] was 0.824. The “normalized DsRed fluorescence” value in test [2] came out at 0.518.

Take `CCCCCCCCCCC[C@@H](C[C@@H]1OC(=O)[C@H]1CCCCCC)OC(=O)[C@H](CC(C)C)NC=O`: the “normalized GFP fluorescence” value in test [1] came out at 0.94. For the same molecule, the “normalized DsRed fluorescence” value in test [2] worked out at 0.482.

For `C[C@@H]1C[C@H]2[C@@H]3CCC4=CC(=O)C=C[C@]4(C)[C@@]3(Cl)[C@@H](O)C[C@]2(C)[C@@]1(OC(=O)c1ccco1)C(=O)CCl`, in test [1], the “normalized GFP fluorescence” value came to 0.456. In addition, in test [2], the “normalized DsRed fluorescence” value was found to be 1.18.
